This is a sample that favours compounds with a hit; in the whole collection about 2.8% have one here.
ATXN2 expr inh: Primary qHTS for Inhibitors of ATXN expression; HEK-293 ATXN2-luciferase reporter, luminescence, 24 h; Potency, µM (highest dose often 57 µM), usual class: inhibitors; 360,000 tested, 0.72% active; also: nearly all actives have a fitted effect of over 55% in size
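ATXN2-luciferase reporter cells (luciferase flanked by upstream and downstream ATXN2 gene portions) were treated 24 h at 37 °C with compounds at up to 57 uM. SteadyGlo luminescence gave expression; GF-AFC fluorescence gave viability.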
S2 tox: Viability Counterscreen for Primary qHTS for Inhibitors of ATXN expression; Potency, µM (top dose mostly 56.7 µM), most hits filed as cytotoxic; S2 cells (HEK-293 line with an ATXN2-luciferase reporter) viability, CellTiter-Fluor protease fluorescence, 24 h; 400,000 tested, 0.49% active; also: nearly all actives have a fitted effect of over 40% in size
TGFb inhibitor: qHTS for Inhibitors of TGF-b. HepG2 CAGA-GFP TGF-b/SMAD3 reporter, GFP fluorescence, 18 h; TGF-beta stimulated, 500 pg/mL final. Potency, µM (top dose mostly 46.1 µM), usual class: inhibitors. 410,000 tested, 1.2% active. AID 588855, 2011; also: nearly all actives have a fitted effect of over 65% in size
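HEPG2 CAGA-GFP cells (1000/well, DMEM with 1% FBS) were pre-incubated 2 h at 37 degrees C, given compound by pin tool, then stimulated with TGF-beta at 500 pg/mL final for 18 h before per-cell GFP fluorescence imaging.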
HepG2 tox: qHTS for Inhibitors of TGF-b: Cytotox Counterscreen; HepG2 CAGA-GFP viability, ATP luminescence, 18 h; Potency, µM (titrated, usually from 46.1 µM), actives largely listed as cytotoxic; 410,000 tested, 0.76% active
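HepG2 CAGA-GFP cells (1000/well, DMEM with 1% FBS) received compound, then TGF-beta at 500 pg/mL final, and were incubated 18 hours at 37 degrees C. Viability was read by CellTiter-Glo luminescence. Media-only wells were set as complete cell-killing and DMSO as no toxicity.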
HttQ103 aggreg: qHTS Multiplex Assay to Identify Dual Action Probes in a Cell Model of Huntington: Aggregate Formation (GFP) | PC12 HttQ103-GFP aggregates, Acumen cytometry, 40 h | Potency, µM (series often up to 46.1 µM), actives largely listed as inhibitors | 220,000 tested, 1.1% active | AID 1688, 2009; also: nearly all actives have a fitted effect of over 60% in size
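Huntingtin Q103 exon 1–GFP aggregates in induced PC12 cells (100 nM tebufenozide) were quantified by cytometry from lysates, with compounds dosed in titration.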
HTT cytoprotect: qHTS Multiplex Assay to Identify Dual Action Probes in a Cell Model of Huntington: Cytoprotection (ATP); PC12 HTT-Q103 induced, cytoprotection, ATP luminescence, 40 h; Potency, µM (doses to about 56.4 µM), usual class: activators; 230,000 tested, 0.14% active; AID 1471, 2008; also: nearly all actives have a fitted effect of over 45% in size
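PC12 cells with ecdysone-inducible HTT exon 1 Q103-GFP, induced with 100 nM tebufenozide and co-treated with library compounds in a dose series (1536-well, 1500 cells/well). Cytoprotection read as ATP content by ATPlite luminescence.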
Large screens that a line does not name were inactive; ! = not active in a repeat. Calls follow the shape of the dose curve; as a rule, active = well fitted curve in the direction sought with a large enough effect; inconclusive = small, poorly fitted or top-dose-only effect, or another doubt; inactive = no such curve, though single readings can be large; an effect the other way counts as inactive or inconclusive.

CC1(C)OC[C@@H]2O[C@H](n3cnc4c(N)nc(Cl)nc43)[C@@H](OS(C)(=O)=O)[C@@H]2O1	none (no result: ATXN2 expr inh, S2 tox, TGFb inhibitor, HepG2 tox, HttQ103 aggreg)
COc1ccccc1NC(=O)Nc1nc(C(N)C2CCCCC2)cs1 (stereo not drawn)	ATXN2 expr inh inconclusive, S2 tox inconclusive, TGFb inhibitor inconclusive, HepG2 tox 11.2µM (no result: HttQ103 aggreg, HTT cytoprotect)
COc1ccc(-c2cc(-c3ccccc3)c(C#N)c(S(C)=O)n2)cc1 (stereo not drawn)	ATXN2 expr inh 28.2µM, S2 tox inconclusive, HTT cytoprotect inconclusive
CN1CCCC(CN(C)C(=O)c2cnn(-c3nccc(-c4ccccc4C(F)(F)F)n3)c2C2CC2)C1 (stereo not drawn)	none (no result: ATXN2 expr inh, TGFb inhibitor, HepG2 tox, HttQ103 aggreg, HTT cytoprotect)
COc1cc2c3nnc(-c4ccc(F)cc4)c-3cn(Cc3ccc(C)cc3)c2cc1OC	ATXN2 expr inh 17.8µM, HepG2 tox 11.2µM
COc1cc(OC)cc(C2=Cc3ccc(OC)cc3C(CC(C)=O)N2c2ccc(C#CC3(N)CCCCC3)cc2)c1 (stereo not drawn)	S2 tox 18µM (no result: TGFb inhibitor, HepG2 tox, HttQ103 aggreg, HTT cytoprotect)
COc1ccccc1CNc1nc(NCc2cccc(OC)c2OC)c2sccc2n1	ATXN2 expr inh 31.6µM, S2 tox inconclusive, TGFb inhibitor inconclusive (no result: HttQ103 aggreg, HTT cytoprotect)
CC(CN1c2ccccc2Sc2ccccc21)N(C)C (stereo not drawn)	ATXN2 expr inh inconclusive, S2 tox inconclusive, HttQ103 aggreg 28µM!
Nc1cccc2c1C(=O)N(C(=O)/C=C/c1cccc(F)c1)C2=O	ATXN2 expr inh inconclusive, TGFb inhibitor 14µM
CS(=O)(=O)c1ccc(S(=O)CC(=O)Oc2ccc(Cl)cc2)c([N+](=O)[O-])c1 (stereo not drawn)	ATXN2 expr inh inconclusive, S2 tox inconclusive, TGFb inhibitor inconclusive, HepG2 tox 17.8µM, HTT cytoprotect inconclusive
CCCCC(=O)Nc1sc2c(c1-c1nc3ccccc3s1)CCN(C(C)=O)C2	none (no result: ATXN2 expr inh, S2 tox, TGFb inhibitor, HepG2 tox)
Cc1cc(C([O-])=C(C(=S)Nc2ccc(F)cc2)[n+]2ccccc2)c(C)n1-c1ccc(F)cc1	S2 tox inconclusive (no result: HttQ103 aggreg, HTT cytoprotect)
COc1ccc2c(c1)C(=O)[C@H](OC(=O)NS(=O)(=O)c1ccc(C)cc1)[C@@H](c1ccc(OC)c(Br)c1)O2	none (no result: ATXN2 expr inh, S2 tox, TGFb inhibitor, HepG2 tox, HttQ103 aggreg)
CCCCN1CC(c2nc3ccccc3n2CCCCOc2c(C)cccc2C)CC1=O (stereo not drawn)	ATXN2 expr inh 22µM, S2 tox inconclusive, TGFb inhibitor inconclusive (no result: HttQ103 aggreg, HTT cytoprotect)
Cc1ccc(NC(=S)c2nc3ccccc3[nH]2)c(C)c1	HttQ103 aggreg inconclusive
NC1=N[C@H]2[C@H](CS[C@H]2CCCCC(=O)O)N1	none (no result: S2 tox, TGFb inhibitor, HepG2 tox, HttQ103 aggreg, HTT cytoprotect)
Nc1cccc2c1C(=O)N(C(=O)/C=C/c1cccc(Br)c1)C2=O	ATXN2 expr inh inconclusive
CCS(=O)(=O)c1ccc(-c2csc(-c3ccccc3)n2)c(Cl)c1Cl	HttQ103 aggreg 11µM
Brc1ccc[n+](CCC2CCCCC2)c1	none (no result: ATXN2 expr inh, S2 tox, HttQ103 aggreg, HTT cytoprotect)
Cc1cc(C)c2c(=O)n(CC(=O)NCCCN3CCN(c4ccccc4F)CC3)sc2n1	ATXN2 expr inh inconclusive, S2 tox 18.9µM, TGFb inhibitor inconclusive, HttQ103 aggreg inconclusive
CNC(=O)c1ccc(-c2cnc3ncc(Cc4ccc5ncccc5c4)n3n2)cc1F	none (no result: S2 tox, TGFb inhibitor, HepG2 tox, HttQ103 aggreg, HTT cytoprotect)
COc1cc(NC(=O)Nc2ccc3c(c2)OCO3)cc(OC)c1OC	none
C=CCc1cc(C(=O)N2CCCCC2)ccc1O	HttQ103 aggreg 22µM
COc1ccc(/C=C/c2ccc3ccccc3n2)c(OC)c1	none (no result: ATXN2 expr inh, S2 tox, HttQ103 aggreg, HTT cytoprotect)
Cc1ccc(S(=O)(=O)Nc2ccc(O)c(Sc3ncn[nH]3)c2)cc1	none (no result: HttQ103 aggreg, HTT cytoprotect)
COc1ccc(C(C)(C)C)cc1NC(=O)c1c(C)noc1C	HttQ103 aggreg 0.56µM
O=[N+]([O-])c1ccc(/C=C2\C=C(C(O)c3ccc([N+](=O)[O-])cc3)c3ccccc32)cc1 (stereo not drawn)	TGFb inhibitor 7.1µM (no result: ATXN2 expr inh, S2 tox, HttQ103 aggreg, HTT cytoprotect)
COc1ccc(-c2nnc(C3CCN(S(=O)(=O)c4ccc(C)c(C)c4)CC3)o2)cc1	none (no result: HttQ103 aggreg, HTT cytoprotect)
CC(=O)Oc1ccc(OC(C)=O)c(SCCCCCN2CCOCC2)c1	ATXN2 expr inh inconclusive, S2 tox inconclusive, TGFb inhibitor 15.8µM, HttQ103 aggreg inconclusive
CCOC(=O)C(=Cc1cc(=O)c(OC)co1)C(=O)OCC	ATXN2 expr inh inconclusive, S2 tox inconclusive, TGFb inhibitor 7.08µM, HepG2 tox 14.1µM (no result: HTT cytoprotect)
COc1cc(OC)c(OC)cc1CN1CCCC(n2cc(C(=O)N3CCCCC3)nn2)C1 (stereo not drawn)	none (no result: ATXN2 expr inh, TGFb inhibitor, HepG2 tox, HttQ103 aggreg, HTT cytoprotect)
Nc1c(N=Nc2ccc([N+](=O)[O-])cc2)c(S(=O)(=O)O)cc2cc(S(=O)(=O)O)c(/C=C/c3ccccc3)c(O)c12	none (no result: ATXN2 expr inh, S2 tox, HttQ103 aggreg, HTT cytoprotect)
CCC(=O)[C@]12O[C@@]3(C4C(=O)OCCC41)N(Cc1ccccc1)C(C)=C(C(=O)OC)C(c1ccccc1)N3C2=O (stereo partly drawn)	none (no result: ATXN2 expr inh, S2 tox, TGFb inhibitor, HepG2 tox, HttQ103 aggreg)
CC(C)c1ccc(S(=O)(=O)/N=C2/C=C(Sc3ncn[nH]3)C(=O)c3ccccc32)cc1	ATXN2 expr inh 14µM, S2 tox inconclusive, TGFb inhibitor 7.9µM, HepG2 tox 10µM, HttQ103 aggreg 3.5µM
C[C@@H]1CN([C@@H](C)CO)C(=O)Cc2cc(NC(=O)Nc3ccc(F)cc3)ccc2O[C@@H]1CN(C)Cc1ccc(Cl)c(Cl)c1	ATXN2 expr inh inconclusive, S2 tox inconclusive, TGFb inhibitor inconclusive, HepG2 tox 16µM (no result: HttQ103 aggreg, HTT cytoprotect)
Cc1cccc(Nc2ncnc3nc[nH]c23)c1	HttQ103 aggreg 13µM

Screening results deposited in PubChem BioAssay by National Center for Advancing Translational Sciences (NCATS).
